Reference: PubChem BioAssay AID463173 (ICCB-Longwood Screening Facility, Harvard Medical School, 2010)
The whole screen tested about 52,000 compounds, of which about 4,300 (8.3%) were called active. Rule as the data show it: active = survival mostly below about 52% (no sharp cut-off); inactive = mostly above about 56%. Shown is part of a subset that was picked to be rich in actives.

Test system: DeltatarO mutant
Test: S. aureus survival, RN4220 and DeltatarO strains – OD600, teichoic acid synthesis inhibitors, primary screen (AID 463173)
Details: S. aureus RN4220 wild type/DeltatarO growth, OD600, 18 h, hits give low values, screened at 18.75 µg/mL (by protocol)

SMILES | survival
COc1ccccc1N(CC(=O)NCCSCc1ccccc1)S(=O)(=O)c1ccc(C)cc1 | 41% (active)
Cc1ccc(Nc2c(-c3cccs3)nc3nc(C)cc(C)n23)cc1 | 15% (active)
COc1ccc(CNC(=O)C(C(C)C)N2Cc3ccccc3C2=O)cc1 (configuration not stated) | -5% (active)
Cc1ccc(-c2nc3ccccn3c2Nc2c(C)cccc2C)o1 | -2% (active)
COc1cccc(NC(=O)CN(CCc2ccccc2)S(=O)(=O)c2ccc(Cl)cc2)c1 | 52% (inactive)
COc1ccc(C(=O)Nc2ccccc2-c2nc3ccccc3s2)cc1OC | 7% (active)
CCOC(=O)c1ccccc1NC(=O)Cn1c(=O)n(-c2ccc(CC)cc2)c(=O)c2c(C)c(C(=O)N(C)C)sc21 | 0% (active)
CCn1cc(S(=O)(=O)c2cccc(C)c2)c(=O)c2cc(F)c(N3CCCC(C)C3)cc21 (configuration not stated) | 84% (inactive)
COc1ccccc1Cn1cc(C(=O)c2ccc(Cl)cc2)c(=O)c2ccccc21 | 83% (inactive)
Cc1ccc(C)c(N2CCN(c3nc4ccc(C(=O)c5ccccc5)cc4n4cnnc34)CC2)c1 | 79% (inactive)
COc1cccc(C(=O)Nc2ccc3nc(SCC(=O)N4CCOCC4)sc3c2)c1 | 65% (inactive)
O=C(NCc1ccccc1Cl)C1CCCN(S(=O)(=O)c2cccc3nsnc23)C1 (configuration not stated) | 91% (inactive)
c1ccc(CN2CCN(c3ncnc4c3cnn4-c3ccccc3)CC2)cc1 | 69% (inactive)
Cc1nc2c3cccnc3nn2c(C)c1CCC(=O)NCc1ccccc1 | 110% (inactive)
Cc1ccc(OCCCn2c(-c3ccc(Cl)cc3)nc3ccccc3c2=O)cc1C | 58% (inactive)
CCn1c(C)c(C)c2cc(C(=O)NCc3ccc(F)cc3)ccc21 | 90% (inactive)
CCOC(=O)c1ccc(NC(=O)CCC(=O)N2Cc3ccccc3Oc3ncccc32)cc1 | 92% (inactive)
CN(Cc1ccccc1)C(=O)c1cc(-c2cccc(Cl)c2)on1 | -15% (active)
Cc1cccc(NC(=O)c2ccccc2)n1 | 93% (inactive)
CCOC(=O)c1cnc2ccc(C(=O)OC)cc2c1Nc1ccccc1CC | -3% (active)
CCN(CC)CCCNC(=O)c1cnc(SC)nc1-c1ccccc1 | 69% (inactive)
COC(=O)c1ccc(NC(=O)Cc2coc3cc(C)ccc23)cc1 | 91% (inactive)
CCOC(=O)c1c(C)n(-c2ccccc2)c2ccc(OC(=O)c3cccc(Cl)c3)cc12 | 79% (inactive)
Cc1ccccc1Nc1sc(C(=O)c2ccc(F)cc2)c(N)c1C(=O)NCCc1ccccc1 | 81% (inactive)
CCCOc1ccc(C2c3c(oc4ccccc4c3=O)C(=O)N2c2nnc(C(C)C)s2)cc1 (configuration not stated) | 58% (active)

SMILES | survival
Cc1ccc(-n2nc3cc(C)c(NC(=O)Cc4ccc(Cl)cc4)cc3n2)cc1 | 64% (inactive)
O=c1c2oc3ccccc3c2n(Cc2cccc(C(F)(F)F)c2)c(=O)n1Cc1ccc2c(c1)OCO2 | 108% (inactive)
Cc1ccccc1-c1noc(-c2ccc(NC3CCCC3)c([N+](=O)[O-])c2)n1 | 66% (inactive)
Cc1cccc(CNC(=O)CS(=O)(=O)c2cccc3nsnc23)c1 | 78% (inactive)
COc1ccc(Nc2ncnc3c2cnn3-c2ccc(C)cc2)cc1Cl | 128% (inactive)
CCOC(=O)Cn1c(=N)n(Cc2ccc(C(C)(C)C)cc2)c2ccccc21 | 103% (inactive)
CCc1ccccc1NC(=O)Cn1nc(-c2cc(C)ccc2C)c2c(c1=O)CCCC2 | 41% (active)
Cc1ccc(C(=O)c2oc3ccccc3c2NC(=O)COc2ccccc2C)cc1 | 95% (inactive)
O=C1COc2ccccc2N1Cc1ccc(OC(F)(F)F)cc1 | 86% (inactive)
COc1ccc(C)cc1N(C)C(=O)CCc1nc(-c2ccccc2F)no1 | 45% (inactive)
CCOc1ccc(C(=O)Nc2c(C(=O)c3ccc(OC)cc3)oc3ccccc23)cc1 | 79% (inactive)
CCOC(=O)Cn1cc2c(c1-c1ccc(Cl)cc1)c(=O)n(C)c(=O)n2C | 60% (inactive)
Cc1cc(NC(=O)Nc2csc3c2CCCC3)ccc1Br | 44% (inactive)
O=C(NCc1ccccc1Cl)c1ccc(Cn2c(SCc3ccccc3)nc3cccnc32)cc1 | 72% (inactive)
Cc1cc(C)cc(-n2ccnc2SCC(=O)Nc2nc3ccccc3s2)c1 | 71% (inactive)
Cc1ccc(C)c(NC(=O)CCc2nc(-c3ccc(C(C)(C)C)cc3)no2)c1 | 69% (inactive)
CCCC12CN3CC(CCC)(CN(C1)C3c1ccc(OC(C)C)cc1)C2=O (configuration not stated) | 21% (active)
COC(=O)c1c(NC(=O)C2c3ccccc3Oc3ccccc32)sc2c1CCC(C(C)(C)C)C2 (configuration not stated) | 78% (inactive)
Cc1ccc(N2CCN(S(=O)(=O)c3nnc(NC(=O)c4ccccc4)s3)CC2)cc1 | 57% (inactive)
CCCN1C(C(=O)c2ccccc2)=C(OC(=O)C(C)(C)C)c2ccccc2S1(=O)=O | 53% (inactive)
Cc1ccc2c(c1)N(C(=O)N1CCC(C(=O)NCc3ccccc3F)CC1)CC(C)O2 (configuration not stated) | 79% (inactive)
COc1cc(OC)cc(C(=O)Nc2cccc(-c3cn4ccsc4n3)c2)c1 | 6% (active)
O=C(Nc1ccc(C(F)(F)F)cc1)c1cc(S(=O)(=O)N2CCCc3ccccc32)ccc1F | 101% (inactive)
Cc1ccc([C@H]2Nc3ccc(S(=O)(=O)Nc4cccc(Cl)c4C)cc3[C@H]3C=CC[C@H]32)cc1 | 50% (inactive)
COc1ccc(COC(=O)C2=C(C)NC3(O)c4ccccc4C(=O)C23O)cc1 (configuration not stated) | 90% (inactive)

SMILES | survival
Cc1cccc(NS(=O)(=O)c2ccc3c(c2)CCCN3C(=O)C2CCC2)c1C | 107% (inactive)
O=C(COc1ccccc1Cl)Nc1cc(-c2ccccc2F)nn1-c1ccccc1 | 91% (inactive)
CCOc1ccc(OCCOCCn2c(-c3ccc(Cl)cc3)nc3ccccc3c2=O)cc1 | 26% (active)
CCc1ccc2oc(-c3cccc(NC(=O)C(C)(C)Oc4ccc(Br)cc4)c3)nc2c1 | 36% (active)
CCC(=O)Nc1sc2c(c1C(=O)Nc1ccc(OC)cc1)CCC(C(C)(C)C)C2 (configuration not stated) | 13% (active)
CCOc1ccc(OCC)c(NS(=O)(=O)c2c(C(=O)N3CCCCCC3)c(C)n(C)c2C)c1 | 76% (inactive)
COC(=O)CC1Oc2ccc(Cl)cc2-n2cc(-c3ccc(C)cc3)nc21 (configuration not stated) | 80% (inactive)
Cc1cc(C)cc(NC(=O)Nc2ccc3nc(N4CCN(C)CC4)cc(C)c3c2)c1 | 117% (inactive)
Cc1cc(=O)[nH]c(SCC(=O)N2CCN(c3ccccc3)CC2)n1 | 81% (inactive)
COc1cccc(N2C(=O)CSC23C(=O)N(Cc2ccccc2F)c2ccccc23)c1 (configuration not stated) | 67% (inactive)
Cc1ccc(O)c(CNc2cccc3cccnc23)c1 | 79% (inactive)
CCOC(=O)c1ccc(NC(=O)c2csc3c2CCCCC3)cc1 | 39% (active)
Cc1ccc(CNS(=O)(=O)c2ccc(C(=O)N(C)C)s2)cc1 | -4% (active)
CCN(C(=O)Cc1c(C(=O)O)[nH]c2ccccc12)c1ccc(OC)cc1 | 65% (inactive)
CCOc1ccc2nc(N3CCCC(C(=O)NCCc4ccc(SC)cc4)C3)sc2c1 (configuration not stated) | 91% (inactive)
COc1ccc(-c2nc3cccc(C)n3c2NC(C)(C)C)cc1O | 109% (inactive)
CCc1ccc2c(c1)NC(c1cccnc1)=NC(c1ccc(C(C)(C)C)cc1)=N2 | 63% (inactive)
COc1ccc(Cl)cc1C(=O)CSc1nnnn1C1CCCCC1 | 93% (inactive)
Cc1ccc(-c2nc(S(=O)(=O)c3ccc(C)cc3)c(SCC(=O)c3ccccc3)o2)cc1 | 52% (inactive)
Cc1c(C(=O)N2CCC(c3nc4ccccc4s3)CC2)oc2cc(Br)ccc12 | 107% (inactive)
CC(=O)Nc1ccc(NC(=O)C(NS(=O)(=O)c2ccc(Br)s2)c2ccccc2)cc1 (configuration not stated) | 93% (inactive)
COCCCNC(=O)c1oc2c(c1C)-c1nn(Cc3ccccc3Cl)cc1CC2 | 66% (inactive)
O=C(Nc1ccc(Cl)cc1)c1cc(S(=O)(=O)NC2CCCCCC2)ccc1F | 90% (inactive)
Cc1cccc(N2CCN(c3nc4ccccc4c4nc(-c5ccccc5)nn34)CC2)c1C | 92% (inactive)
CCOC(=O)c1cnn(-c2cccc(Cl)c2)c1C1CCN(C(=O)OC(C)(C)C)CC1 | 55% (active)

SMILES | survival
COC(=O)c1cc2sc(C)cc2n1Cc1ccc(F)cc1Cl | 76% (inactive)
O=C(NCc1ccccc1)C(=O)NCC(c1ccco1)S(=O)(=O)c1cccs1 (configuration not stated) | 96% (inactive)
COc1ccc(OC)c(CNc2ncc(-c3ccc(Cl)cc3)n2C)c1 | 25% (active)
Cc1ccc(NC(=O)Cn2c(=O)c3ccccc3n3nncc23)cc1 | 114% (inactive)
CCOc1cc(-c2nc(-c3ccc(Br)cc3)no2)cc(OCC)c1OCC | 118% (inactive)
O=S(=O)(Nc1ccc(C(F)(F)F)cc1)c1ccc2c(c1)OCCO2 | 69% (inactive)
CCCCOc1ccc(S(=O)(=O)NCc2csc(-c3ccc(OC)cc3)n2)cc1 | 88% (inactive)
CCN(CCCNC(=O)c1cc2c(=O)[nH]c3ccc(C)cc3c2s1)c1ccc(C)cc1 | 68% (inactive)
CCc1ccccc1NC(=O)c1cc2c(Cl)nc3ccccc3c2s1 | 42% (active)
CC1CCC(C(=O)NC(C(=O)OCC(=O)c2ccccc2)C(C)C)CC1 (configuration not stated) | 75% (inactive)
COc1cccc(CNC(=O)CCC(=O)N2CC3CCCN3c3ccccc32)c1 (configuration not stated) | 66% (inactive)
CCc1ccccc1NC(=O)c1cnn2c(C(F)(F)F)cc(-c3ccc(OC)c(OC)c3)nc12 | 46% (active)
Cc1ccc(C)c(NC(=O)c2nc(S(=O)(=O)Cc3ccc(F)cc3)ncc2Cl)c1 | 99% (inactive)
Cc1ccc(-c2ccc(=O)n(CC(=O)NCCc3ccc(Cl)cc3)n2)cc1 | 69% (inactive)
NC(=O)CSc1nnc(COc2cccc3ccccc23)o1 | 89% (inactive)
Cc1ccc2oc(-c3ccc(C)c(NC(=O)c4ccc(-c5ccccc5[N+](=O)[O-])o4)c3)nc2c1 | 68% (inactive)
O=[N+]([O-])c1ccc(O)c(-c2ccnc3cc(-c4ccccc4)nn23)c1 | 20% (active)
Cc1ccc2nc(NN)nc(-c3ccccc3)c2c1 | 98% (inactive)
COc1ccc(NC(=O)CCSc2nc(-c3ccc(OC)cc3)cc(C(F)(F)F)n2)cc1 | 70% (inactive)
CCN(CC)C(=O)CN1C(=O)COc2ccc(S(=O)(=O)N3CCOCC3)cc21 | 78% (inactive)
Cc1ccc(C)c(CN2C(=O)c3ccccc3S(=O)c3ccc(C(=O)N(C)Cc4ccccc4)cc32)c1 (configuration not stated) | 78% (inactive)
Cc1nn2c(=O)cc(COC(=O)c3ccccc3NC(=O)c3ccccc3C)nc2s1 | 104% (inactive)
